{"source": "the supplement of paper PMC6555819"}
{"test_system": "VDR:RXRa (NR concentration 270 nM, RXRa partner concentration 90 nM)", "test": "PBM binding z-score (relative to random genomic background probes); higher = stronger binding; sequences stand for … in GC…GCGATTGACAGCGTAGAATGAAGG", "method": "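Protein-binding microarray (Agilent 4x180K custom design, double-stranded 60-nt probes: 5' GC cap, 34-nt variable region, 24-nt constant primer region; full probe sequence given). Purified or IVT nuclear receptor:RXRα heterodimers (3:1 NR:RXRα, mostly 270:90 nM) or homodimers were incubated for 1 h in PBS with 2% milk and no ligand, then detected with Alexa488 antibodies. Fluorescence from o1-orientation probes (~5 replicates averaged) was converted to z-scores against 500 random hg19 background probes. Variable regions are seed direct-repeat (DR0–DR5) sites, all their single-nucleotide variants and half-site ablations.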"}
{"sequence": "CCCGACAGGTGAAAGGTAACTCAGTCTGGTACGC", "PBM binding z-score": 0.836}
{"sequence": "TCGAGTAGGTTACCAACGGGGCATTCAGCTTTCT", "PBM binding z-score": 0.126}
{"sequence": "ATCGAAAGGTCGAAGGTGAGTATACCCACCCGAA", "PBM binding z-score": 2.91}
{"sequence": "ATATGTAGGTTAAGGGTCATACAGGTTGGTTCGC", "PBM binding z-score": 5.42}
{"sequence": "TTACCAAGGTGAAGTTCGTTGATCCCTCTGTAGA", "PBM binding z-score": 1.49}
{"sequence": "GCTCGAAGGACAAGGTCAGAGCTTTGTCCGTAGA", "PBM binding z-score": 1.31}
{"sequence": "TAGCCTAGATCATGGGCCAGTATACCACGCGAAC", "PBM binding z-score": -0.59}
{"sequence": "TCTCGGAGGACACGGAGGTCAGAGCTTTCCAGAG", "PBM binding z-score": 3.39}
{"sequence": "ACAACGAGGGCAATGAGTTGATAGCACGGGTGGC", "PBM binding z-score": 5.13}
{"sequence": "CAAACTGGGTCACCGGAAGGTCAAAGTCCGCATG", "PBM binding z-score": 5.93}
{"sequence": "ATATGTAGGTTATCGGGTGATTCAGTTTGCGCAT", "PBM binding z-score": 1.77}
{"sequence": "TCAGACAGGGGAAGGTAACTCAGGTACGCAGTCG", "PBM binding z-score": 0.795}
{"sequence": "CCTAGTTGGTCAAGGTCACAGACGCTATAGGTAC", "PBM binding z-score": 4.29}
{"sequence": "CCAACTGGGGCAAAGGTTACCATACTCAGTACGA", "PBM binding z-score": 1.7}
{"sequence": "GCTGCTAGGTCAACTGACGGTCAGCTAAAGCTCG", "PBM binding z-score": 1.88}
{"sequence": "CCTCGGAGGACACAAGGTCAGAGCTGTCCGCTTT", "PBM binding z-score": 1.88}
{"sequence": "ACTAGCAGGCCAAGTTTGTGTCACTCAAACAAAG", "PBM binding z-score": -0.313}
{"sequence": "AGTCAAAGTTTACTAGGTAACGTAAGATTCAGCT", "PBM binding z-score": 0.363}
{"sequence": "CTTCAAAGTTCAAGGTAACGTAACAGAAAGCAGC", "PBM binding z-score": 3.51}
{"sequence": "ACAGACAGGTGATGAAGGTACCTCAGGCTATCAT", "PBM binding z-score": -0.291}
{"sequence": "AGTCAAAGTTCACTAGGTAACGTTAGATTCAGCT", "PBM binding z-score": 4.07}
{"sequence": "TCTATTAGTTGATTAGGGCAATCGAAACAGCGGA", "PBM binding z-score": 0.607}
{"sequence": "ACTATTAGTGGACTTAGGGCAACCGATACGACGC", "PBM binding z-score": 0.119}
{"sequence": "CCTACTGGGCCAAGGTGATTGATCAGTCAAAGCA", "PBM binding z-score": -0.746}
{"sequence": "TATACAGGGTCAAAGGCCAGACTACGAATGTCGA", "PBM binding z-score": 4.68}
{"sequence": "CTCGAAAGGTCGGTTGAGGTGAGTTTACGGATAA", "PBM binding z-score": 3.29}
{"sequence": "CCGAGTAGGTTATGGGGCATTCAGGCAACGGTGA", "PBM binding z-score": -0.0737}
{"sequence": "AGAATGAGGTTATACGTAGATCAGGAAAGAAAGT", "PBM binding z-score": 1.51}
{"sequence": "TCGAGTAGGTTACCAATCGGGCATTCAGCTTTCT", "PBM binding z-score": -0.344}
{"sequence": "GCTGCTAGATCAACTGATGGTCAGCTAAAGCTCG", "PBM binding z-score": -0.766}
{"sequence": "AGAATGAGGCTATACGTAGATCAGGGAAGAAAGT", "PBM binding z-score": -0.45}
{"sequence": "CATACAGGGTCAGCCAGGCCAGAGTAGGGACGGC", "PBM binding z-score": 4.58}
{"sequence": "TCGAGTAGGTTACCAATGGGGCCTTCAGCTTTCT", "PBM binding z-score": -0.371}
{"sequence": "GCTTGTAGATCAAGGCTAAGAAAGACTAAGCTAA", "PBM binding z-score": -0.679}
{"sequence": "GCATATAGGGAATACAAGGTGAAAGTCCGATTGT", "PBM binding z-score": 0.0593}
{"sequence": "CGAACTAGGTCAAGAGGTCAAAGTCCGCTTCCCG", "PBM binding z-score": 6.13}
{"sequence": "TTACCAAGATGAAAGGTCGTTGATGCACGCCTTG", "PBM binding z-score": 1.69}
{"sequence": "ATCGAAAGGTCGATGAGGTGAGTATACACCGTTT", "PBM binding z-score": 5.2}
{"sequence": "GCTGCTAGGTCAACTGATGGTCTGCTAAAGCTCG", "PBM binding z-score": 1.29}
{"sequence": "CCGATTAGGTTATGGGGCATTCAGGCAACGGTGA", "PBM binding z-score": 0.0574}
